# High-throughput results: PubChem BioAssay, National Center for Advancing Translational Sciences (NCATS)
# Only some compounds are listed: those with a hit (about 11% of all), similar ones and a draw of the others.
# hNpr1 antagonist = Natriuretic polypeptide receptor (hNpr1) antagonism - Primary qHTS; Atrial natriuretic peptide receptor 1 (Homo sapiens), P16066; HEK293 hNpr1 GloSensor cGMP, ANP-stimulated luminescence; Potency, µM (titrated, usually from 46.3 µM), usual class: inhibitors; 1.6% of 76,000 active; calls by dose curve; also: nearly all actives have a fitted effect of over 60% in size
#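 HEK293 cells stably expressing human Npr1 and cGMP GloSensor pGS-40F, loaded 2 h with 2% GloSensor reagent, given compound 30 min at room temperature. Luminescence read before and 20 min after 0.1 nM hNppA.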
# HEK cytotox = Cytotoxic Profiling in HEK 293 Cell Line of Diverse Libraries Using Quantitative High-Throughput Screening. HEK 293 viability, ATP luminescence (CellTiter-Glo), 48-72 h. Potency, µM (highest dose often 115 µM), usual class: inhibitors. 6.6% of 94,000 active. AID 1345083, 2018; also: nearly all actives have a fitted effect of over 60% in size
#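 Luminescence from cellular ATP, measured with CellTiter-Glo, indicates HEK 293 viability. Cells plated at 250 cells/well are treated with compound for 48 or 72 hr at 37 degree Celsius before reagent addition.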
# Luciferase inh = Firefly luciferase inhibition profiling of diverse chemical library using quantitative high-throughput screening. purified P. pyralis luciferase, luminescence, biochemical. Potency, µM (doses to about 115 µM), usual class: inhibitors. 2.5% of 76,000 active; also: nearly all actives have a fitted effect of over 65% in size
# Target sequence (P08659 whole entry, looked up): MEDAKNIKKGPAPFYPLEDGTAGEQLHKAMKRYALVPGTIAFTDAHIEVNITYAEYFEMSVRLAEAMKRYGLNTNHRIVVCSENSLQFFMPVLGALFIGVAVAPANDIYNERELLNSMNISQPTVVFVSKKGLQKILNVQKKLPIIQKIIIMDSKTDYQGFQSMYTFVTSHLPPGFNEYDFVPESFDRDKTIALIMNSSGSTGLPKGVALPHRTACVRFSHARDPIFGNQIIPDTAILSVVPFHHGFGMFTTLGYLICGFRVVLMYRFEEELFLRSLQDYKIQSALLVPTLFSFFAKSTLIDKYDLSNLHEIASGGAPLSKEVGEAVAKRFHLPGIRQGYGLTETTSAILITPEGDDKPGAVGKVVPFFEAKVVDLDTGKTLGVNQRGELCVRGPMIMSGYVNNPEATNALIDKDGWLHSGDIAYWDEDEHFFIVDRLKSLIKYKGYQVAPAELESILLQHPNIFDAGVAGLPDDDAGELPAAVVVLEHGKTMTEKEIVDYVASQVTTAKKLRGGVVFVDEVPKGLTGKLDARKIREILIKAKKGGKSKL
#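 Purified 10nM P. pyralis luciferase with 10uM D-luciferin and 10uM ATP in 50mM Tris acetate pH 7.5, 10mM Mg acetate, 0.01% Tween-20, 0.05% BSA. qHTS titration; luminescence read by CCD imager.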
# 3T3 cytotox = Cytotoxic Profiling in NIH 3T3 Cell Line of Diverse Libraries Using Quantitative High-Throughput Screening | Potency, µM (doses to about 96.7 µM), most hits filed as inhibitors | 4.3% of 94,000 active | NIH 3T3 viability, CellTiter-Glo ATP luminescence, 48-72 h; also: nearly all actives have a fitted effect of over 55% in size
#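 NIH 3T3 cells at 400 cells/well received 23 nL of compound by pintool and were incubated 48 or 72 h at 37 °C. Viability was read as ATP-coupled CellTiter-Glo luminescence.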
# A number is an active result; – = inactive; ? = inconclusive; · = no result shown. Unless noted, calls follow the shape of the dose curve; as a rule, active = well fitted curve in the direction sought with a large enough effect; inconclusive = small, poorly fitted or top-dose-only effect, or another doubt; inactive = no such curve, though single readings can be large; an effect the other way counts as inactive or inconclusive.
SMILES,hNpr1 antagonist,HEK cytotox,Luciferase inh,3T3 cytotox
O=C(O)COCC(=O)N1C[C@@H]2C[C@H](C1)c1ccc(-c3cc4ccccc4s3)c(=O)n1C2,–,–,?,–
CN1CCN(C(=O)Cc2c[nH]c3ncc(-c4ccccc4Oc4ccccc4)cc23)CC1,?,79µM,–,?
CCOC(=O)[C@H]1CN(C(=O)CCc2ccccc2)[C@]2(C)C(=O)N(CCOC(C)=O)c3ccccc3[C@H]12,·,89µM,·,–
CC1=NOC2(CCN(Cc3ccsc3)C2)C1 (centres undefined),–,–,–,–
c1cncc(CN2CCCC3(CC(c4cccnc4)=NO3)C2)c1 (centres undefined),·,–,·,–
CCOC(=O)[C@H]1CN(C(=O)Nc2ccc3c(c2)OCO3)[C@]2(C)C(=O)N(CC3CC3)c3ccccc3[C@H]12,·,35µM,·,?
COc1ccc(OC)c(S(=O)(=O)NC[C@H]2C[C@@H]3CCN2C[C@@H]3c2cc(-c3cccs3)nn2C)c1,–,?,–,79µM
C=C[C@H]1CN2CC[C@H]1C[C@@H]2CNC(=O)c1ccc(N(C)C)cc1,–,?,–,–
Cc1ccc(C(=O)NC[C@H]2C[C@@H]3CCN2C[C@@H]3c2cc(-c3cccs3)nn2C)cc1,–,?,–,112µM
COc1cc2c(cc1Oc1ccccc1)NC(=O)C21CCN(Cc2cccnc2)CC1,–,89µM,–,?
O=C(Nc1ccc2n(c1=O)C[C@H]1C[C@@H]2CN(C(=O)c2ccccc2)C1)NC1CCCCC1,–,–,?,–
COc1ccc(-c2cc([C@H]3CN4CC[C@H]3C[C@@H]4CNC(=O)Nc3cccc(C(C)=O)c3)n(C)n2)cc1OC,–,?,–,–
O=c1c(-c2cccc(C(F)(F)F)c2)ccc2n1C[C@H]1C[C@@H]2CN(S(=O)(=O)c2cccs2)C1,–,?,–,–
COc1cc2c(cc1Oc1ccccc1)NC(=O)C21CCN(Cc2nccn2C)CC1,–,100µM,–,?
COCC1CN(C)CC12CCN(Cc1cccnc1)CC2 (centres undefined),–,–,–,–
Cn1nc(C2CCCCC2)cc1[C@H]1CN2CC[C@H]1C[C@@H]2CNC(=O)NCc1ccccc1,–,79µM,–,?
COc1cccc(-c2cnc3[nH]cc(CC(=O)N4CCN(C)CC4)c3c2)c1,–,?,20µM,?
Cc1ccccc1-c1ccc2n(c1=O)C[C@H]1C[C@@H]2CN(C(=O)CCC(=O)O)C1,–,–,–,–
Cc1ccccc1-c1ccc2n(c1=O)C[C@H]1C[C@@H]2CN(Cc2cccs2)C1,?,71µM,–,?
O=C(Nc1ccc2n(c1=O)C[C@H]1C[C@@H]2CN(CC2CCCCC2)C1)C1CCCCC1,–,56µM,–,?
CC(=O)c1ccc(NC(=O)NC[C@H]2C[C@@H]3CCN2C[C@@H]3c2cc(-c3ccco3)nc(C)n2)cc1,–,79µM,–,?
O=c1c(-c2cccs2)ccc2n1C[C@H]1C[C@@H]2CN(Cc2cc3ccccc3o2)C1,–,89µM,–,?
Cc1conc1CN1CC2(C1)NC(=O)c1ccccc1O2,–,–,–,–
Cc1ncc2c(n1)C[C@@H]1CC[C@H]2N1S(=O)(=O)c1ccc2c(c1)OCCO2,–,–,–,–
COc1cc2c(cc1Oc1cccc(N(C)C)c1)NC(=O)C21CCN(Cc2nccn2C)CC1,–,?,–,–
SMILES,hNpr1 antagonist,HEK cytotox,Luciferase inh,3T3 cytotox
Cc1ccc([C@H]2CN(C(=O)CN3C(=O)CNC3=O)[C@@H]3C4CCN(CC4)[C@H]23)cc1,–,–,–,–
Cc1ncc2c(n1)C[C@@H]1CC[C@H]2N1S(=O)(=O)c1ccc2c(c1)C(C)(C)C(=O)N2,–,–,–,–
COCCOCC(=O)N1[C@H]2CC[C@@H]1c1cnc(-c3ccc(F)cc3)nc1C2,–,–,–,?
CN(C)Cc1ccccc1-c1ccc2n(c1=O)C[C@H]1C[C@@H]2CN(C(=O)c2ccco2)C1,–,–,–,–
CCCCc1cn(C[C@H]2C[C@@H]3CCN2C[C@@H]3C(=O)NC2CCCCC2)nn1,–,–,–,–
CCC(CC)c1cc([C@H]2CN3CC[C@H]2C[C@@H]3CNC(=O)c2ccc(N(C)C)cc2)nc(-c2ccncc2)n1,–,20µM,–,?
Cc1ncc2c(n1)C[C@@H]1CC[C@H]2N1C(=O)C1CCCC1,–,–,–,–
CCOC(=O)[C@H]1CN(C(=O)c2ccc3c(c2)OCO3)[C@]2(C)C(=O)N(CCOC)c3ccccc3[C@H]12,·,–,·,?
O=C1Nc2ccccc2C12CCN(Cc1cccnc1)C2 (centres undefined),–,–,–,–
CC(=O)c1ccc(NC(=O)NC[C@H]2C[C@@H]3CCN2C[C@@H]3c2cc(-c3cccs3)nc(C)n2)cc1,–,89µM,–,?
Cn1nc(C2CCCCC2)cc1[C@H]1CN2CC[C@H]1C[C@@H]2CNC(=O)c1ccc2c(c1)OCO2,–,?,–,?
Cn1nc(C2CCCCC2)cc1[C@H]1CN2CC[C@H]1C[C@@H]2CNC(=O)Nc1ccccc1,–,32µM,–,28µM
Cn1nc(-c2cccs2)cc1[C@H]1CN2CC[C@H]1C[C@@H]2CNC(=O)c1ccc2c(c1)OCO2,–,?,–,–
Cn1nc(C2CCCCC2)cc1[C@H]1CN2CC[C@H]1C[C@@H]2CNC(=O)Nc1cccc(C#N)c1,–,?,–,?
CC(=O)c1cccc(NC(=O)NC[C@H]2C[C@@H]3CCN2C[C@@H]3c2cc(-c3cccs3)nc(C)n2)c1,–,22µM,–,32µM
O=C(COc1ccc(F)cc1)N1CCN2CCS(=O)(=O)N(C3CC3)C(=O)C2C1 (centres undefined),–,–,–,–
O=C(N1CCCC1)N1C2CCC1CN(Cc1cccnc1)C2,·,–,·,–
Cc1ccc(C(=O)NC[C@H]2C[C@@H]3CCN2C[C@@H]3c2cc(C3CCCCC3)nn2C)cc1,–,?,–,35µM
COCC(=O)NC[C@H]1C[C@@H]2CCN1C[C@@H]2c1cc(-c2cccs2)nn1C,–,–,–,–
COc1ccc(-c2cnc3[nH]cc(CC(=O)N4CCN(C)CC4)c3c2)cc1OC,–,–,–,?
CCOC(=O)[C@H]1CN(C(=O)/C=C/c2ccccc2)[C@]2(C)C(=O)N(CC3CC3)c3ccccc3[C@H]12,·,28µM,·,?
CC(=O)NC[C@H]1C[C@@H]2CCN1C[C@@H]2c1cc(-c2cccs2)nc(C)n1,–,?,–,?
CN1CCN(C(=O)Cc2c[nH]c3ncc(-c4cccc(OC(F)(F)F)c4)cc23)CC1,–,?,–,79µM
COC[C@H]1CCCN1C[C@H]1CN2CC[C@H]1C[C@@H]2CNC(=O)c1ccc(N(C)C)cc1,–,?,–,71µM
O=C(Cc1ccc(F)cc1Cl)N1C[C@H]2CC[C@@H]1CN(Cc1cccnc1)C2,?,35µM,–,–
